Compound activity from PubChem BioAssay.
Only some compounds are listed: those with a hit (about 9.5% of all), similar ones and a draw of the others.
Pf growth 96h – P. falciparum growth inhibition at 96 hours. P. falciparum luciferase reporter growth, 96 h. hit rate 6.9% among 320,000. Potency, µM (highest dose often 28.7 µM), for inactives: top-dose activity change, negative = inhibition, usual class: inhibitors; further: on the % scale 0 is the no-effect control and ±100 the full control effect
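Infected RBCs, 2% Hct / 0.05% parasitemia final; luciferase-reporter P. falciparum; cpd 96 h, 37 C, 5% CO2; luciferase detection reagent; luminescence.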
SARS PLpro yeast – SARS-CoV PLP inhibition in yeast; S. cerevisiae expressing SARS-CoV PLpro, growth rescue; Potency, µM (titrated, usually from 32.9 µM), for inactives: at the top dose activity, positive = growth rescue, most hits filed as activators; hit rate 0.19% among 330,000; AID 485353; calls by dose curve; further: 0% is about no effect; nearly all actives have a fitted effect of over 55% in size
Pf growth 48h – P. falciparum growth inhibition at 48 hours (one generation) | P. falciparum luciferase growth in erythrocytes, 48 h | Potency, µM (series often up to 28.7 µM), inactives show top-dose activity change, negative = inhibition, actives largely listed as inhibitors | hit rate 5.9% among 310,000 | AID 504832; further: on the % scale 0 is the no-effect control and ±100 the full control effect
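Luminescence readout; reporter = integrated firefly luciferase in P. falciparum. RBC culture at 2% hematocrit, 0.1% parasitemia final, 37 C/5% CO2; decreased signal taken as growth inhibition.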
NS1 function inh – influenza NS1 inhibition; Potency, µM (highest dose often 46.1 µM), inactives show at the highest dose activity, positive = more growth; hit rate 0.4% among 270,000; AID 2326; calls by dose curve; further: actives are rising curves; nearly all actives have a fitted effect of over 50% in size
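A cell-based growth assay was used: compounds that relieve NS1-induced slow growth of budding yeast raise OD600. Assay medium was yeast nitrogen base with ammonium sulphate and -URA supplement, pH 6.0, with 2% galactose.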
RE007 growth inh – less growth of the S. pombe RE007 Vpr strain | S. pombe RE007 Vpr strain, BacTiter-Glo ATP luminescence, 24 h | Potency, µM (series often up to 92.2 µM), for inactives: top-dose activity change, negative = less growth, hits mostly inhibitors | hit rate 0.21% among 360,000 | AID 651644; active means well fitted falling curve with a large enough effect; inconclusive means small, poorly fitted or top-dose-only effect; inactive means no such curve, though single readings can be large or run the other way; further: on the % scale 0 is the no-effect control and ±100 the full control effect; nearly all actives have a fitted effect of over 50% in size
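Fission yeast RE007 carrying one integrated HIV-1 vpr copy, seeded at OD 0.01 in PMG+AL medium with 23 nL pinned compound. Grown 24 h at 30 degrees; viability read by BacTiter-Glo luminescence after 5 min.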
* marks the source's active call; other numbers are inactive results; ? = inconclusive; nt = no result given; ! = repeats disagree; [ ] = remark or other dose. Unless noted, the call rests on the fitted dose curve; in most records, active means well fitted inhibition curve with a large enough effect; inconclusive means small, poorly fitted or top-dose-only effect, or another doubt; inactive means no such curve, though single readings can be large or run the other way. Potency means the concentration at half of the fitted maximal effect.

SMILES | Pf growth 96h | SARS PLpro yeast | Pf growth 48h | NS1 function inh | RE007 growth inh
COc1ccc(NS(=O)(=O)c2cc(NC(=O)c3ccc(C)s3)ccc2N2CCOCC2)cc1 | 13.1µM* | -1.1% | ? | ? | 8.8%
Cc1cc(Br)c(OCc2ccc(C(=O)N/N=C3\CC4CC=CC34)cc2)c(Br)c1 (stereo unspecified) | ? | 0.0% | 10.4µM* | ? | 46.8%
COc1ccc(/C(C)=N/NC(=O)c2cccc(S(=O)(=O)N3CCCC3)c2)c(O)c1 | ? | -5.5% | ? | nt | 1.0%
COc1cc(CN2CCC(CO)(Cc3cccc(C(F)(F)F)c3)CC2)ccc1F | 4.15µM* | 3.2% | 6.57µM* | 3.3% | -17.9%
COc1ccccc1N1CCN(S(=O)(=O)c2cc(-c3cc(C)no3)ccc2C(C)C)CC1 | 11.5% | 17.7% | ? | -1.4% | 15.0%
COc1cccc(Nc2nc(N)c([N+](=O)[O-])c(NCc3ccccc3)n2)c1 | 11.7µM* | -0.8% | 4.65µM* | 5.5% | 30.1%
O=C(N/N=C/c1c(O)n(Cc2ccccc2)c(=O)c2ccccc12)c1cccnc1 | 14.7µM* | ? | ? | nt | -14.8%
CC12CCC(C(=O)N(CCCN3CCN(Cc4ccccc4)CC3)C1=O)C2(C)C (stereo unspecified) | 19.5% | -0.6% | 2.3% | -3.7% | -3.5%
CCOc1ccc(C(=O)N2CCC3(CC2)NCCc2[nH]cnc23)cc1OCC | 31.1% | 0.6% | 31.8% | 5.4% | 4.1%
Cc1cc(NC(=O)COc2ccc3ccccc3c2)no1 | ? | 2.3% | 10.9% | 0.0% | -16.8%
CCOC(=O)c1ccc(CN2Cc3ccccc3C2=O)cc1 | 4.4% | -0.4% | nt | -11.6% | -28.4%
Cc1ccc(N/N=C(\Cc2nc3ccccc3[nH]2)c2ccccc2)cc1 | ? | 19.0% | 9.28µM* | 21.1% | -21.6%
COC(=O)c1cc2c(cc1[N+](=O)[O-])OCO2 | 10.7% | 3.5% | 25.5% | -1.2% | 10.7%
CC(C)c1ccc(CN(C)CC(O)c2ccccc2)cc1 (stereo unspecified) | 9.28µM* | -0.6% | 2.62µM* | -1.1% | -12.7%
Cc1nc(SCC(=O)N2c3ccccc3NC(=O)CC2C)c2c(C)c(C)sc2n1 (stereo unspecified) | 13.1µM* | -1.9% | ? | nt | 11.4%
Cc1ccccc1N(C)C(=O)C1CCCN(c2ncnc3c2nc2n3CCCCC2)C1 (stereo unspecified) | -2.6% | -5.0% | ? | -8.7% | -3.0%
COc1ccc(C(=O)N/N=C/c2ccc(OC)c(CN3CCCc4ccccc43)c2)cc1 | 17.6% | -12.1% | 1.17µM* | ? | 6.1%
Cc1cc(C)n2c(SCC(=O)Nc3cc(C)on3)nnc2n1 | -26.3% | 10.2% | 9.9% | 8.6% | 16.4%
COCCCNC1=C(Cl)C(=O)c2ccccc2C1=O | 2.33µM* | -0.4% | 4.15µM* | -9.5% | ?
Cc1n[nH]c(C)c1CCc1nc2c3ccccc3nc(SCC(=O)Nc3ccccc3F)n2n1 | ? | -3.9% | nt | 15.0% | -3.7%
Oc1ccc(O)c(/C(=N/Nc2ccccc2)c2ccccc2)c1 | ? | 6.4% | ? | 1.7% | nt
[Cl-].[Cl-].[Hg+2] | 2.39µM* | nt | 2.13µM* | nt | nt
O=C(O)/C(Cc1cn[nH]n1)=N\O | nt | nt | nt | -6.6% | nt
CCN(CC)c1ccc(/C=N/n2c(C)cc(C)cc2=O)cc1 | 6.8% | 5.4% | 7.38µM* | -49.1% | 7.2%
CN(Cc1ccccn1)C(=O)C1CCC(=O)N(CCc2ccc(Cl)cc2)C1 (stereo unspecified) | 1.3% | 2.9% | 0.1% | -7.1% | -5.9%
SMILES | Pf growth 96h | SARS PLpro yeast | Pf growth 48h | NS1 function inh | RE007 growth inh
CCN(CC)C1=C(Cl)C(=O)C(Cl)C12OCCO2 (stereo unspecified) | -6.5% | 1.0% | 14.7µM* | 0.9% | -9.6%
Cc1ccc(C(C(=O)NC2CCCC2)N(C(=O)Cc2cccs2)c2cccc(C)c2C)o1 (stereo unspecified) | 11.7µM* | -1.8% | ? | -3.6% | -9.7%
COc1ccc(C(=O)CN2Cc3ccccc3C2=N)cc1 | 279.8% | -5.6% | 73.2% | 5.2% | -6.9%
COc1ccc(OC)c(NC(=O)CSc2nc3ccccc3c(=O)n2CC2CCCO2)c1 (stereo unspecified) | ? | -8.4% | ? | 13.3% | -3.7%
CCOC(=O)CNC(=O)CSc1nc(C(C)C)nc2c1cnn2-c1ccccc1 | nt | nt | nt | nt | 1.3%
CCOc1ccc(CCNC(=O)CCc2nnc3ccc(N4CCOCC4)nn23)cc1 | 14.1% | 5.0% | -7.1% | 8.6% | -4.4%
O=C(N/N=C1\CC2CC=CC12)c1ccc(Br)cc1 (stereo unspecified) | -2.8% | -2.2% | 12.2% | nt | -4.7%
CCOc1ccc(Nc2nc(N)c([N+](=O)[O-])c(NCc3ccccc3)n2)cc1 | ? | 0.5% | 5.22µM* | -4.4% | -6.8%
